Laboratory results: PubChem BioAssay (NCATS)
Inconclusive results are not listed. Entries that show only a call come without a potency. Activity calls are given as the source filed them. The call rests on the fitted dose curve; in most records, active means well fitted cell-killing curve with a large enough effect; inconclusive means small, poorly fitted or top-dose-only effect, or effect the other way; inactive means no such curve, though single readings can be large or run the other way.

How the values were obtained:
[1] = Quantitative High-Throughput drug screen in 47 multiple myeloma cell lines against the NCATS MIPE library collection: KMS11_JCRBsus cell viability assay (AID 1919873); further: nearly all actives have a fitted effect of over 50% in size
How it was run: (§1)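 500 cells/well; MIPE 4.0 drugs pin-transferred; 48 h, 37C, 5% CO2. CellTiter-Glo, 5 min RT, luminescence. Controls: DMSO 100%, media 0%.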

[2] = Quantitative High-Throughput drug screen in 47 multiple myeloma cell lines against the NCATS MIPE library collection: KMS28BM_JCRB cell viability assay (AID 1919874); further: nearly all actives have a fitted effect of over 35% in size
How it was run: as §1
Potency means the concentration at half of the fitted maximal effect.

SMILES | Potency [1] | Potency [2]
CCC[C@H]1C[C@H](C(=O)N[C@@H]([C@@H]2O[C@@H](SC)[C@@H](O)[C@@H](O)[C@@H]2O)[C@H](C)Cl)N(C)C1 | inactive | inactive
O=C(C[C@@H]1CC=CCCC(=O)O[C@H](c2ccccc2)CNC1=O)NCc1ccc(Cl)cc1 | inactive | inactive
Cn1cc(C2=C(c3c4n(c5ccccc35)CCC(CN)C4)C(=O)NC2=O)c2ccccc21 (configuration not stated) | 7.43 µM (active) | 10.5 µM (active)
OCc1ccccc1O[C@@H]1O[C@H](CO)[C@H](O)[C@H](O)[C@H]1O | inactive | inactive
Cn1cc(CNCC2CCN(c3ncc(C(=O)NO)cn3)CC2)c2ccccc21 | 0.0264 µM (active) | 0.0187 µM (active)
CC(=O)NCC(=O)N1[C@H]2CC[C@H]1c1cc(Nc3ncc(C(F)(F)F)c(NC4CCC4)n3)ccc12 | 0.0662 µM (active) | 3.32 µM (active)
C[C@H](O)[C@@H]1C(=O)N2C(C(=O)O)=C(S[C@@H]3CN[C@H](CNS(N)(=O)=O)C3)[C@@H](C)[C@@H]12 | inactive | inactive
COc1ccc(S(=O)(=O)Nc2cc(-c3c(O)ccc4ccccc34)c(O)c3ccccc23)cc1 | 3.32 µM (active) | 3.72 µM (active)
CCCCCCCCCCCC(CC1OC(=O)C1CCCCCC)OC(=O)C(CC(C)C)NC=O (configuration not stated) | inactive | inactive
C[C@@H]1C(=O)O[C@H]2CC34[C@H]5C[C@@H](C(C)(C)C)C36[C@H](OC(=O)[C@@H]6O)O[C@@]4(C(=O)O5)[C@]21O (some centres not stated) | inactive | inactive
Cn1cc(C[C@@H](N)C(=O)O)c2ccccc21 | inactive | inactive
